High-throughput results from PubChem BioAssay.
KB-3-1 tox – KB-3-1 parental cell cytotoxicity. Potency, µM (highest dose often 46.1 µM), actives largely listed as cytotoxic. AID 1347075. KB-3-1 viability, CellTiter-Glo ATP luminescence, 72 h. 1.4% of 400,000 active; note: nearly all actives have a fitted effect of over 60% in size
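Cytotoxicity in the drug-sensitive parental line KB-3-1 was scored as loss of CellTiter-Glo luminescence following 72 h incubation with compound. Values come from curve fitting of normalized concentration-response data.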
MCF10A rerep – inducers of DNA re-replication in MCF 10A breast cells | Potency, µM (top dose mostly 46.1 µM), actives largely listed as activators | MCF 10A DNA re-replication, Hoechst nuclear intensity, 48 h | 2.9% of 350,000 active; note: nearly all actives have a fitted effect of over 50% in size
ELG1 repair inh – inhibitors of ELG1-dependent DNA repair in HEK293T cells. HEK293T ELG1-luciferase reporter, luminescence, 16 h; DNA damage induced by 5-fluorouridine. Potency, µM (doses to about 46.1 µM), most hits filed as inhibitors. 2.3% of 330,000 active; note: nearly all actives have a fitted effect of over 55% in size
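Luminescence from the luciferase reporter, measured 30 min after ONE-Glo reagent at room temperature, was the read-out. Beforehand, 2,000 cells per well were exposed for 16 hr at 37 °C to 5-fluorouridine together with compound or vehicle.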
SW480 rereplic – induces DNA re-replication in SW480 colon adenocarcinoma cells; 1.8% of 340,000 active; Potency, µM (titrated, usually from 46.1 µM), most hits filed as activators; AID 624297; SW480 DNA re-replication, Hoechst DNA content imaging, 48 h; note: nearly all actives have a fitted effect of over 55% in size
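Hoechst fluorescence of nuclei (405 nm excitation, 500-530 nm emission) measured by plate-scanning imager after 48 hr compound exposure at 37 C; re-replication scored as increased number of nuclei with elevated intensity.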
KB-V1 cytotox – kills drug-selected multidrug resistant KB-V1 cells; KB-V1 MDR cells viability, CellTiter-Glo, 72 h; Potency, µM (top dose mostly 46.1 µM), usual class: cytotoxic; 3.4% of 400,000 active; AID 1347076; note: nearly all actives have a fitted effect of over 60% in size
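KB-V1 MDR subline cells in DMEM (phenol-red free, 10% FBS) exposed to compounds in qHTS concentration series for 72 h at 37 degrees C. Viability read by CellTiter-Glo luminescence; concentration-effect curves fitted after normalization and correction.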
Each line names hits and unclear results; the compound was inactive in the other large screens. Sampled rows, rich in hits. Any-hit rate of the full collection: about 8.2%. Calls come from the whole dose curve; as a rule, active = well fitted curve in the direction sought with a large enough effect; inconclusive = small, poorly fitted or top-dose-only effect, or another doubt; inactive = no such curve, though single readings can be large; an effect the other way counts as inactive or inconclusive.

CN(C)S(=O)(=O)c1ccc(C(=O)Nc2nc(-c3cc4ccccc4o3)cs2)cc1	MCF10A rerep 4.61µM
COc1cccc(-c2nc(CS(=O)(=O)CC(=O)NCCc3ccc(OC)cc3OC)c(C)o2)c1	ELG1 repair inh 23µM
Cc1ccc(S(=O)(=O)N2CCc3c2cc([N+](=O)[O-])cc3[N+](=O)[O-])cc1	MCF10A rerep inconclusive
CSc1ccc(CCNC(=O)C2CCCN(c3ncnc4c3nc3n4CCCCC3)C2)cc1 (centres undefined)	KB-3-1 tox inconclusive, ELG1 repair inh 8.2µM, SW480 rereplic inconclusive
C=CCn1c(SCC(=O)c2ccccc2)nnc1-c1ccc2c(c1)OCO2	MCF10A rerep inconclusive, SW480 rereplic inconclusive, KB-V1 cytotox 20.6µM
Cc1nn(C)c(C(=O)N2CCc3ccccc32)c1Br	MCF10A rerep inconclusive, KB-V1 cytotox inconclusive
COc1ccc([N+](=O)[O-])cc1NC(=O)C(C)OC(=O)/C=C/c1ccco1 (centres undefined)	KB-V1 cytotox inconclusive
CCN(C(=O)CSc1nc(C)nc2sc(C)c(C)c12)C1CCS(=O)(=O)C1 (centres undefined)	none
CCOC(=O)c1sc(NC(=O)Nc2cccc(Cl)c2)cc1C	KB-3-1 tox inconclusive, MCF10A rerep inconclusive, ELG1 repair inh inconclusive, KB-V1 cytotox 13µM
CO/N=C/C=C1/N(C)c2ccccc2C1(C)C	none
O=C(NCc1cccs1)c1ccc2ccccc2n1	ELG1 repair inh inconclusive
O=C(COC(=O)c1cccc(S(=O)(=O)N2CCOCC2)c1)c1ccccc1	none
C[C@H](C[C@H](O)[C@H]1OC1(C)C)C1=C2C[C@H](O)C3[C@@]4(C)CCC(=O)C(C)(C)C4CC[C@]3(C)[C@@]2(C)CC1 (some centres undefined)	KB-3-1 tox inconclusive, MCF10A rerep inconclusive, SW480 rereplic inconclusive, KB-V1 cytotox 3.7µM
O=C1C2CCCN2C(=O)N1CCN1CCN(c2cccc(C(F)(F)F)c2)CC1 (centres undefined)	none (no result: ELG1 repair inh)
O=C(C1CCCN(S(=O)(=O)c2ccccc2[N+](=O)[O-])C1)N1CCCC1 (centres undefined)	KB-V1 cytotox 12µM
C=C1C=C(C(F)F)n2ncc(C(=O)NCc3ccc(OC)c(OC)c3)c2N1	none (no result: MCF10A rerep, ELG1 repair inh, SW480 rereplic)
CC(C)CC(N)c1csc(Nc2ncccn2)n1 (centres undefined)	none (no result: MCF10A rerep, ELG1 repair inh, SW480 rereplic)
Cc1ccc(C(=O)c2cn(Cc3cccc(F)c3)c3nc(C)ccc3c2=O)cc1	none (no result: MCF10A rerep, ELG1 repair inh, SW480 rereplic)
O=C(NCCCN1CCOCC1)c1cc(-c2cccs2)on1	ELG1 repair inh inconclusive
Cc1oc(-c2ccc(C(=O)NCc3ccccc3Cl)cc2)nc1CN1CCc2ccccc21	KB-3-1 tox 5.8µM, KB-V1 cytotox inconclusive (no result: MCF10A rerep, ELG1 repair inh, SW480 rereplic)
CCCCN(CCCC)C(=O)c1cc(Cl)ccc1[N+](=O)[O-]	SW480 rereplic inconclusive, KB-V1 cytotox 23µM
COc1ccccc1C(=O)NCC(=O)OCC(=O)Nc1cccc(S(=O)(=O)N(C)C)c1	none
CS(=O)(=O)c1ccccc1-c1nnc(NC(=O)c2ccc(S(=O)(=O)N3CCCC3)cc2)o1	none
CCOC(=O)N1CCN(S(=O)(=O)c2ccc(C(=O)NNc3nc4c(C)cc(C)cc4s3)cc2)CC1	KB-3-1 tox inconclusive, MCF10A rerep inconclusive, ELG1 repair inh inconclusive, SW480 rereplic 5.8µM, KB-V1 cytotox inconclusive
COc1ccccc1NS(=O)(=O)c1cc(NC(=O)c2ccc(Cl)nc2)ccc1Cl	KB-3-1 tox inconclusive, MCF10A rerep 18µM, ELG1 repair inh 13µM, KB-V1 cytotox 8.2µM
CCCN1CCc2c(sc(NC(=O)CCS(=O)(=O)c3ccccc3)c2C(N)=O)C1	MCF10A rerep 20.6µM, SW480 rereplic 18.4µM (no result: KB-3-1 tox, KB-V1 cytotox)
Cc1cccc(NC(=S)NNC(=O)c2ccccc2Br)c1	ELG1 repair inh inconclusive, KB-V1 cytotox inconclusive
CCCc1nc2ccccc2c(=O)n1/N=C/c1c(C)[nH]n(-c2ccc(C)cc2)c1=O	KB-3-1 tox 8.2µM, ELG1 repair inh inconclusive, SW480 rereplic inconclusive, KB-V1 cytotox 16µM
CC1(C(=O)Nc2ccc3c(c2)OCO3)CCN1C(=O)c1ccco1 (centres undefined)	none (no result: MCF10A rerep, ELG1 repair inh, SW480 rereplic)
O=c1c(Cl)c(NCCCO)cnn1-c1nc2ccccc2[nH]1	KB-3-1 tox inconclusive, MCF10A rerep 2.9µM, ELG1 repair inh inconclusive, SW480 rereplic inconclusive
COc1ccc(-c2sc3cc(OC)ccc3c2-c2ccc(OCCN3CCOCC3)cc2)cc1	MCF10A rerep 3.7µM, SW480 rereplic inconclusive
